Assay outcomes deposited in PubChem by National Center for Advancing Translational Sciences (NCATS).
An excerpt weighted towards active compounds, which were near 2.8% of everything screened.
ATXN2 expr inh: reduces ATXN2 reporter expression in HEK-293 cells. AID 1745845. HEK-293 ATXN2-luciferase reporter, luminescence, 24 h. actives 0.72% (n = 360,000). Potency, µM (doses to about 57 µM), actives largely listed as inhibitors; also: nearly all actives have a fitted effect of over 55% in size
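ATXN2-luciferase reporter cells (luciferase flanked by upstream and downstream ATXN2 gene portions) were treated 24 h at 37 °C with compounds at up to 57 uM. SteadyGlo luminescence gave expression; GF-AFC fluorescence gave viability.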
S2 tox: cell viability loss in ATXN counter-screen | S2 cells (HEK-293 line with an ATXN2-luciferase reporter) viability, CellTiter-Fluor protease fluorescence, 24 h | AID 651635 | Potency, µM (series often up to 56.7 µM), hits mostly cytotoxic | actives 0.49% (n = 400,000); also: nearly all actives have a fitted effect of over 40% in size
TGFb SMAD3 inh: TGF-b pathway inhibition; HepG2 CAGA-GFP TGF-b/SMAD3 reporter, GFP fluorescence, 18 h; TGF-beta stimulated, 500 pg/mL final; Potency, µM (highest dose often 46.1 µM), usual class: inhibitors; actives 1.2% (n = 410,000); AID 588855; also: nearly all actives have a fitted effect of over 65% in size
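Inhibition was scored as loss of TGF-beta-induced (500 pg/mL final, 18 hours, 37 degrees C) GFP in HEPG2 cells carrying a CAGA-GFP reporter, in DMEM with 1% FBS. Well GFP was summed per cell; Activity was normalised to unstimulated and stimulated DMSO wells, then concentration-response fitting.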
Six1-Eya2 blk: inhibitors of human Six1/Eya2 interaction | AlphaScreen GST-Six1/His-Eya2 binding, biochemical; stronger effect = lower value | activity change, % (test concentration not listed) | actives 0.56% (n = 360,000) | AID 651725; in the data active = activity change below about -65%; inconclusive = mostly about -30% to -63%
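Six1/Eya2 binding was read as AlphaScreen signal after compounds were pinned into GST-Six1 plus His-tagged Eya2 (5X stock 250/500 nM) in pH 8.0 Tris/NaCl/TCEP buffer, beads added, then incubated 1 h, 37 C, dark.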
HepG2 viability: kills HepG2 cells in TGF-b inhibitor counter-screen; Potency, µM (series often up to 46.1 µM), usual class: cytotoxic; actives 0.76% (n = 410,000); HepG2 CAGA-GFP viability, ATP luminescence, 18 h; AID 588856
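HepG2 CAGA-GFP cells (1000/well, DMEM with 1% FBS) received compound, then TGF-beta at 500 pg/mL final, and were incubated 18 hours at 37 degrees C. Viability was read by CellTiter-Glo luminescence. Media-only wells were set as complete cell-killing and DMSO as no toxicity.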
CtBP-E1A blk: blocks the CtBP interaction with E1A; AlphaScreen GST-E1A/His-CtBP binding, 1536-well; stronger effect = lower value; activity change, % (test concentration not listed); actives 0.49% (n = 340,000); AID 651724; in the data active = activity change below about -65%; inconclusive = mostly about -30% to -63%
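Homogeneous bead-based format: GST-tagged E1A captured on glutathione donor beads, His-tagged CtBP on nickel acceptor beads; compounds precede bead addition by 2 h at 37 °C.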
Numbers stand for hits; . = inactive; ? = inconclusive; / = no result given; [ ] = another dose, or the depositor's remark. Unless noted, calls follow the shape of the dose curve; as a rule, active = well fitted curve in the direction sought with a large enough effect; inconclusive = small, poorly fitted or top-dose-only effect, or another doubt; inactive = no such curve, though single readings can be large; an effect the other way counts as inactive or inconclusive.

SMILES | ATXN2 expr inh | S2 tox | TGFb SMAD3 inh | Six1-Eya2 blk | HepG2 viability | CtBP-E1A blk
COC(=O)c1c(NC(=O)Cc2ccccc2)sc2c1CCN(C(C)C)C2 | . | ? | . | . | . | .
CCn1c2ccccc2c2cc(C3C(C#N)=C(N)Oc4n[nH]c(COC)c43)ccc21 (configuration not stated) | 2.51µM | . | 10µM | . | 3.98µM | .
NC(Cc1ccccc1)c1csc(Nc2ccc(C(=O)NCCCO)cn2)n1 (configuration not stated) | . | . | . | -66 | . | -82
O=C1C=CC(=C(c2ccc(O)cc2)c2ccc(O)cc2)C=C1 | ? | 15.8µM | ? | . | 10µM | .
O=C1C=CC(=O)N1c1cccc(-c2ccccc2)c1 | . | ? | 11µM | . | . | .
C(=C\c1ccnc2ccccc12)/c1cc2c3c(c1)CCCN3CCC2 | / | / | . | / | . | /
Oc1c(C(Nc2ccccn2)c2cccnc2)cc(Cl)c2cccnc12 (configuration not stated) | 22µM | . | . | -90 | . | -89
CCOC(=O)c1ccc(NC(=S)NC2CC(C)(C)NC(C)(C)C2)cc1 | ? | ? | ? | . | 11.2µM | .
Cc1ccnc(NC(=O)c2ccc([N+](=O)[O-])s2)c1 | . | . | 13µM | . | . | .
CCOc1ccc(NC(=O)c2nc(S(=O)(=O)Cc3ccccc3F)ncc2Cl)cc1 | / | / | 3.2µM | / | 6.3µM | /
COc1ccc(CNS(=O)(=O)c2cnc(N)nc2)c(OC)c1 | / | / | . | / | . | /
NC(=O)Nc1ccc(/C=C2\C=Cc3ccccc32)cc1 | / | / | ? | / | . | /
CC1CCCCN1CCNC(=O)c1ccc2c(=O)n(Cc3ccc(Cl)cc3)c(=S)[nH]c2c1 (configuration not stated) | ? | . | ? | . | 12.6µM | .
O=C(CNC(=O)c1ccco1)N/N=C/c1ccc(O)cc1O | / | . | . | -85.8 | . | /
Oc1ccc(/C=N/NC(=S)N/N=C/c2ccc(O)cc2)cc1 | . | ? | . | ? | . | -67
COc1cc(/C=N/NC(=O)CNC(=O)c2ccco2)ccc1O | . | . | . | . | . | .
Cc1ccc(C(=O)Nc2cccc(C(F)(F)F)c2)cc1Nc1ccccn1 | ? | 31.6µM | . | . | . | .
COc1cccc(/C=N\NC(=O)c2ccc(Cn3cc(Br)c([N+](=O)[O-])n3)o2)c1O | ? | . | ? | ? | . | -73.7
COc1ccc2oc(=O)c(C(=O)Nc3cccc(C(=O)O)c3)cc2c1 | 0.891µM | . | . | / | . | /
CN(C)c1ccc(/C=C2/SC(=O)N(CCN=C3NS(=O)(=O)c4ccccc43)C2=O)cc1 | . | . | . | . | . | .
O=C(N/N=C/c1c(O)ccc2ccccc12)c1[nH]ncc1Br | ? | / | ? | -84.5 | . | -89.8
O=C(N/N=C/c1ccc(Cl)cc1Cl)c1ccncc1 | / | ? | . | . | . | /
C/C(=N\Nc1nncc2ccccc12)c1ccc(O)cc1 | . | . | . | . | . | .
S=c1[nH]nc(-c2ccccn2)n1/N=C/c1ccccc1 | . | . | . | ? | . | .
COc1ccc(NC(=O)c2nc(S(=O)(=O)Cc3ccc(C)cc3)ncc2Cl)cc1 | / | / | / | / | 8.9µM | /
SMILES | ATXN2 expr inh | S2 tox | TGFb SMAD3 inh | Six1-Eya2 blk | HepG2 viability | CtBP-E1A blk
COc1ccccc1N1CCN(c2nc(CNC(=O)C3CCOC(C)(C)C3)nc3ccccc23)CC1 (configuration not stated) | / | . | / | / | / | /
COc1ccc(COc2cc(-c3cccc(OC)c3)nc3ccc(NC(C)=O)cc23)cc1 | . | . | . | ? | . | .
O=C(c1cc(C2CC2)nc2ccc(Br)cc12)N1N=C(C(F)F)CC1(O)C(F)F (configuration not stated) | ? | ? | 7.94µM | . | . | .
COc1cc2c(NC3CCN(C(C)C)CC3)nc(N3CCCN(C)CC3)nc2cc1OCCCN1CCCC1 | / | / | ? | / | . | /
CCOC(=O)N1CCN(C(=O)c2ccc(-c3ccccc3OC)nc2N2CCC(N3CCCC(CO)C3)CC2)CC1 (configuration not stated) | / | . | / | / | / | /
COc1cccc(COCCN2CCN(S(=O)(=O)c3ccccc3)CCC2=O)c1 | / | / | . | / | . | /
CC1=CC(C)(C)N2C(=O)C3(NCCc4c3[nH]c3ccccc43)c3cc(C)cc1c32 (configuration not stated) | . | 22.4µM | ? | . | . | .
O=C(N/N=C/c1ccc(O)cc1O)c1ccc(NC(=O)C2CCCCC2)cc1 | 5.6µM | ? | ? | -72 | . | -90
COCc1ccc(CN2Cc3ccccc3OC(c3ccccc3OC)C2)o1 (configuration not stated) | / | . | / | / | / | /
O=S(=O)(Nc1ccc(O)c2ccccc12)c1ccc(F)cc1 | 32µM | ? | ? | . | 5µM | .
O=C(N/N=C/c1ccncc1)c1ccccn1 | . | . | . | . | . | .
Cc1ccc(Nc2c(-c3cccnc3)nc3ccc(Cl)cn23)cc1 | . | ? | . | / | . | /
O=c1[nH]c2ccccc2n1CCCN1CCCCC1 | .[11.3 µM] | . | . | . | . | .
Nc1nc2ccccc2n1S(=O)(=O)c1ccc([N+](=O)[O-])cc1 | . | . | 12.6µM | . | . | .
COc1cc(OC)c(S(=O)(=O)Nc2ccc(C)cn2)cc1NC(C)=O | . | . | . | . | 10µM | .
COc1ccc(OC)c(S(=O)(=O)Nc2ccc(-c3ccc4nncn4n3)cc2)c1 | . | . | . | . | 7.94µM | .
CC(C)(C)OC(=O)N1CCC(c2c(C(=O)NCCN3CCOCC3)cnn2-c2ccccc2)CC1 | / | / | . | / | . | /
COCC(=O)Nc1cc(Cl)ccc1C | . | . | . | . | . | .
O=C(NCCc1cccnc1)c1cnn(-c2ncc3c(n2)-c2ccccc2CC3)c1C1CC1 | / | . | / | / | / | /
O=C(N/N=C/C(Br)=C/c1ccccc1)c1ccccc1[N+](=O)[O-] | . | . | . | . | . | -92.5
CCn1c(-c2cccnc2)nc2cc(NC(=O)COC)cc(C(=O)N3CCOc4ccccc4C3)c21 | / | . | / | / | / | /
O=C(Cc1ccc(Cl)cc1)Nc1cccc(S(=O)(=O)N2CCCCC2)c1 | ? | . | ? | . | . | .
Cc1nn(CC(=O)N/N=C/c2cccs2)c(C)c1[N+](=O)[O-] | . | . | . | . | . | .
OCCn1cc(-c2ccc3c(c2)CCC3=NO)c(-c2ccncc2)n1 | . | / | / | / | / | /
Cc1ccc(-n2cc(CNCCCn3ccnc3C)c(-c3ccc(F)cc3)n2)cc1 | . | ? | ? | . | 12.6µM | .
COc1ccc(C2C=C3CNS(=O)(=O)C3CC2OC(=O)c2ccc(C(F)(F)F)cc2)cc1 (configuration not stated) | / | / | 14µM | / | . | /
